The source made the active and inactive calls. Rule for the calls: active = hit-call score of the fitted dose curve at least 0.9, where 1 is the maximum; inactive = score below 0.9.

Read-out in this test: Monokine induced gamma interferon (MIG), CXCL9 (gene 4283)
Briefly: BSK_SAg_MIG: BioMAP Diversity Plus: SAg Assay for Monokine induced gamma interferon (MIG) Biomarker Activity (AID 2283092). The note with it: primary human HUVEC with PBMC; actives raise or lower the signal. The method, then:
BSK_SAg is a cell-based, multiplexed-readout assay that uses umbilical vein endothelium and peripheral blood mononuclear cells, a human vascular primary cell co-culture, with measurements taken at 24 hours after chemical dosing in a 96-well plate.BSK_SAg_MIG is an assay component measured in the BSK_SAg assay. It measures MIG antibody related to regulation of gene expression using ELISA technology.Data from the assay component BSK_SAg_MIG was analyzed into 1 assay endpoint. This assay endpoint, BSK_SAg_MIG, was analyzed with bidirectional fitting relative to DMSO as the negative control and baseline of activity. Using a type of binding reporter, gain or loss-of-signal activity can be used to understand changes in the signaling as they relate to the gene CXCL9. Furthermore, this assay endpoint can be referred to as a primary readout, because this assay has produced multiple assay endpoints where this one serves a signaling function. To generalize the intended target to other relatable targets, this assay endpoint is annotated to the cytokine intended target family, where the subfamily is chemotactic factor.
The levels of cell surface (or secreted, indicated by the prefix "s") biomarker endpoints were measured by ELISA. Overt cytotoxicity to cells in confluent adherent cultures (all systems other than the BT system) was assessed by measuring total protein levels using sulforhodamine B (SRB) staining in parallel cultures at the time of biomarker measurements, indicated as SRB endpoints. For proliferation assays for adherent cell types, individual cell types are cultured at sub-confluence and relative cell numbers quantified by SRB staining at time points optimized for each system (48 h: 3C and CASM3C systems; 72 h: BT and HDF3CGF systems; 96 h: SAg system). SRB was performed by staining cells with 0.1% SRB after fixation with 10% TCA and reading wells at 560 nm.Viability and proliferation of PBMC (T cells) was quantified by Alamar Blue reduction for the SAg and BT systems. For PBMC viability (referred to as PBMC Cytotoxicity within the assay endpoint names), cells were plated (75,000/well in a 96-well plate) and then chemical samples added for 1 h before addition of activators, SEB and TSST-1 (20 ng/mL final concentration each). Cells were incubated for 90 h. Then, Alamar Blue (20 uL/well) (Invitrogen, Cat DAL1100) was added for 6 h, and the plates were read with a fluorescence microplate reader at 546/580 nm (excitation/emission). For PBMC proliferation, cells were plated and activated as above but incubated for only 16 h prior to addition of Alamar Blue. Plates were read after 6 h.
For the compound `CNC(=O)Oc1ccccc1OC(C)C`, the result was inactive.

As to `CCC(C)(C)C(=O)OC1=C(c2ccc(Cl)cc2Cl)C(=O)OC12CCCCC2`, the AC50 is 21.3 µM (active).

Consider `O=C(O)C(F)(F)C(F)(F)C(F)(F)C(F)(F)C(F)(F)C(F)(F)C(F)(F)F`, for which the outcome was inactive.

As for `C#CCN1C(=O)COc2cc(F)c(N3C(=O)C4=C(CCCC4)C3=O)cc21`, the result was inactive.

On to `CC(C)(C)C(O)/C(=C\c1ccc(Cl)cc1Cl)n1cncn1` (stereo not given), for which the result was inactive.

In the case of `COP(=S)(OC)Oc1ccc(SC)c(C)c1`, the outcome was inactive.

In the case of `COC(=O)c1ccccc1S(=O)(=O)NC(=O)N(C)c1nc(C)nc(OC)n1`, the outcome was inactive.

For the compound `O=C(NC(=O)c1c(F)cccc1F)Nc1ccc(OC(F)(F)C(F)OC(F)(F)F)c(Cl)c1` (stereo not given), the result was inactive.

As to `COC(=O)c1ccccc1CS(=O)(=O)NC(=O)Nc1nc(OC)cc(OC)n1`, the outcome was inactive.

`O=C(Nc1ccccc1)Nc1cnns1`: the outcome was inactive.

Turning to `CC1(C)C(C=C(Cl)Cl)C1C(=O)OC(C#N)c1ccc(F)c(Oc2ccccc2)c1` (stereo not given), the outcome was inactive.

For the compound `Cc1[nH]c(=O)n(C(C)(C)C)c(=O)c1Cl`, the result was inactive.

In the case of `COc1cc(OC)nc(NC(=O)NS(=O)(=O)c2cc(NC=O)ccc2C(=O)N(C)C)n1`, the result was inactive.

With `CNC(=O)Oc1cccc(N=CN(C)C)c1`, the outcome was inactive.

On to `CCOCN(C(=O)CCl)c1c(C)cccc1CC`, for which the outcome was inactive.

On to `COc1nn(CSP(=S)(OC)OC)c(=O)s1`, for which the outcome was inactive.

For the compound `O=C(O)CCCOc1ccc(Cl)cc1Cl`, the result was inactive.

With `CC(C)OC(=O)Nc1cccc(Cl)c1`, the outcome was inactive.

Take `CCC(C)(NC(=O)c1cc(Cl)c(C)c(Cl)c1)C(=O)CCl` (stereo not given): the AC50 is 10.5 µM (active).

`CNC(=O)CSP(=S)(OC)OC`: the outcome was inactive.

As to `Oc1ccc(Cl)cc1Cc1ccccc1`, the half-maximal activity concentration (AC50) is 36.8 µM (active) [middle of 7 runs].

As to `O=S(=O)(O)C(F)(F)C(F)(F)C(F)(F)C(F)(F)C(F)(F)C(F)(F)C(F)(F)C(F)(F)F`, the outcome was inactive.

Regarding `N#Cc1c(Cl)c(Cl)c(Cl)c(C#N)c1Cl`, the half-maximal activity concentration (AC50) was 1.83 µM (active).

As for `CNC(=O)/C=C(\C)OP(=O)(OC)OC`, the outcome was inactive.

In the case of `C[C@H]1[C@H](c2ccc(Cl)cc2)SC(=O)N1C(=O)NC1CCCCC1`, the result was inactive.

`CCN(CC)C(=O)SCc1ccc(Cl)cc1`: the result was inactive.

Regarding `CCOC1Oc2ccc(OS(C)(=O)=O)cc2C1(C)C` (stereo not given), the outcome was inactive.

In the case of `Oc1cc(Cl)ccc1Oc1ccc(Cl)cc1Cl`, the AC50 is 15.8 µM (active) [middle of 4 runs].

In the case of `O=[N+]([O-])/N=C1\NCCN1Cc1ccc(Cl)nc1`, the result was inactive.

As to `O=C1c2ccccc2C(=O)N1SC(Cl)(Cl)Cl`, the outcome was inactive.

Take `CCCN(CCC)c1c([N+](=O)[O-])cc(C(F)(F)F)cc1[N+](=O)[O-]`: the outcome was inactive.

As for `O=[N+]([O-])c1c(Cl)c(Cl)c(Cl)c(Cl)c1Cl`, the result was inactive.

With `OCCOc1ccccc1`, the result was inactive.

Take `COC(=O)c1ccccc1S(=O)(=O)NC(=O)Nc1nc(C)nc(OC)n1`: the outcome was inactive.

For `O=C(O)COc1ccc(Cl)cc1Cl`, the result was inactive.

Take `COP(=S)(OC)Oc1ccc([N+](=O)[O-])cc1`: the outcome was inactive.

For the compound `[2H]C1([2H])[n+]2ccccc2-c2cccc[n+]2C1([2H])[2H]`, the result was inactive.

In the case of `COP(=O)(OC)OC=C(Cl)Cl`, the result was inactive.

For `CN1CSC(=S)N(C)C1`, the AC50 is 31.6 µM (active).

With `CCS(=O)(=O)c1cccnc1S(=O)(=O)NC(=O)Nc1nc(OC)cc(OC)n1`, the outcome was inactive.

As usually defined, the AC50 is the concentration at which the activity in the assay is half-maximal.

The values above are taken from PubChem BioAssay (EPA / NIEHS).
